Results: article PMC11006913
Positions count from the first letter of the chain named.

Key:
Test in all cases: PBM; 200 nM protein, PBS
Conditions in all cases: dsDNA, one strand shown
[1] = molecular target: T1, NKX2-4 (Homo sapiens, UniProt Q9H2Z4 175-261, P217L)
T1 sequence: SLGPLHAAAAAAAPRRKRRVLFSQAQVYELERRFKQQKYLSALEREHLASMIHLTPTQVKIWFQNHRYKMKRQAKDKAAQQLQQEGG

[2] = molecular target: T2, NKX2-4 (Homo sapiens, UniProt Q9H2Z4 175-261, T231S)
T2 sequence: T1 sequence with L43P, T57S

[3] = molecular target: T3, NKX2-4 (Homo sapiens, UniProt Q9H2Z4 175-261)
T3 sequence: T1 sequence with L43P

[4] = molecular target: T4, NKX2-4 (Homo sapiens, UniProt Q9H2Z4 175-261, R246Q)
T4 sequence: T1 sequence with L43P, R72Q

Sequence	binding signal [1]	binding signal [2]	binding signal [3]	binding signal [4]
ACCGCAAC	9.55 upbm affinity estimate (log intensity, higher = more binding, comparable within an allelic series)	9.45 upbm affinity estimate (log intensity, higher = more binding, comparable within an allelic series)	9.49 upbm affinity estimate (log intensity, higher = more binding, comparable within an allelic series)	9.62 upbm affinity estimate (log intensity, higher = more binding, comparable within an allelic series)
AAAGTAGC	11.5 upbm affinity estimate (log intensity, higher = more binding, comparable within an allelic series)	11.9 upbm affinity estimate (log intensity, higher = more binding, comparable within an allelic series)	11.5 upbm affinity estimate (log intensity, higher = more binding, comparable within an allelic series)	11.7 upbm affinity estimate (log intensity, higher = more binding, comparable within an allelic series)
ATGAGTAC	12.4 upbm affinity estimate (log intensity, higher = more binding, comparable within an allelic series)	12.8 upbm affinity estimate (log intensity, higher = more binding, comparable within an allelic series)	12.3 upbm affinity estimate (log intensity, higher = more binding, comparable within an allelic series)	12.7 upbm affinity estimate (log intensity, higher = more binding, comparable within an allelic series)
ACGGCGCC	9.61 upbm affinity estimate (log intensity, higher = more binding, comparable within an allelic series)	9.62 upbm affinity estimate (log intensity, higher = more binding, comparable within an allelic series)	9.59 upbm affinity estimate (log intensity, higher = more binding, comparable within an allelic series)	9.67 upbm affinity estimate (log intensity, higher = more binding, comparable within an allelic series)
CGATCCCG	9.54 upbm affinity estimate (log intensity, higher = more binding, comparable within an allelic series)	9.56 upbm affinity estimate (log intensity, higher = more binding, comparable within an allelic series)	9.59 upbm affinity estimate (log intensity, higher = more binding, comparable within an allelic series)	9.65 upbm affinity estimate (log intensity, higher = more binding, comparable within an allelic series)
TCCACTAA	11.6 upbm affinity estimate (log intensity, higher = more binding, comparable within an allelic series)	11.7 upbm affinity estimate (log intensity, higher = more binding, comparable within an allelic series)	11.5 upbm affinity estimate (log intensity, higher = more binding, comparable within an allelic series)	11.7 upbm affinity estimate (log intensity, higher = more binding, comparable within an allelic series)
CCCGCAGG	8.95 upbm affinity estimate (log intensity, higher = more binding, comparable within an allelic series)	8.81 upbm affinity estimate (log intensity, higher = more binding, comparable within an allelic series)	9.01 upbm affinity estimate (log intensity, higher = more binding, comparable within an allelic series)	8.96 upbm affinity estimate (log intensity, higher = more binding, comparable within an allelic series)
ACGCAGTG	9.7 upbm affinity estimate (log intensity, higher = more binding, comparable within an allelic series)	9.67 upbm affinity estimate (log intensity, higher = more binding, comparable within an allelic series)	9.6 upbm affinity estimate (log intensity, higher = more binding, comparable within an allelic series)	9.5 upbm affinity estimate (log intensity, higher = more binding, comparable within an allelic series)
ATCGGTCC	9.97 upbm affinity estimate (log intensity, higher = more binding, comparable within an allelic series)	9.94 upbm affinity estimate (log intensity, higher = more binding, comparable within an allelic series)	9.85 upbm affinity estimate (log intensity, higher = more binding, comparable within an allelic series)	9.95 upbm affinity estimate (log intensity, higher = more binding, comparable within an allelic series)
ATCGGAGC	9.93 upbm affinity estimate (log intensity, higher = more binding, comparable within an allelic series)	9.93 upbm affinity estimate (log intensity, higher = more binding, comparable within an allelic series)	9.9 upbm affinity estimate (log intensity, higher = more binding, comparable within an allelic series)	10 upbm affinity estimate (log intensity, higher = more binding, comparable within an allelic series)
CATCGCGA	9.66 upbm affinity estimate (log intensity, higher = more binding, comparable within an allelic series)	9.66 upbm affinity estimate (log intensity, higher = more binding, comparable within an allelic series)	9.73 upbm affinity estimate (log intensity, higher = more binding, comparable within an allelic series)	9.58 upbm affinity estimate (log intensity, higher = more binding, comparable within an allelic series)
GCGCGACA	9.99 upbm affinity estimate (log intensity, higher = more binding, comparable within an allelic series)	10 upbm affinity estimate (log intensity, higher = more binding, comparable within an allelic series)	10 upbm affinity estimate (log intensity, higher = more binding, comparable within an allelic series)	10.1 upbm affinity estimate (log intensity, higher = more binding, comparable within an allelic series)
GTCTCGCA	9.7 upbm affinity estimate (log intensity, higher = more binding, comparable within an allelic series)	9.57 upbm affinity estimate (log intensity, higher = more binding, comparable within an allelic series)	9.65 upbm affinity estimate (log intensity, higher = more binding, comparable within an allelic series)	9.64 upbm affinity estimate (log intensity, higher = more binding, comparable within an allelic series)
CCCCGCCG	9.51 upbm affinity estimate (log intensity, higher = more binding, comparable within an allelic series)	9.45 upbm affinity estimate (log intensity, higher = more binding, comparable within an allelic series)	9.54 upbm affinity estimate (log intensity, higher = more binding, comparable within an allelic series)	9.57 upbm affinity estimate (log intensity, higher = more binding, comparable within an allelic series)
GTCAAGGA	11.7 upbm affinity estimate (log intensity, higher = more binding, comparable within an allelic series)	11.9 upbm affinity estimate (log intensity, higher = more binding, comparable within an allelic series)	11.6 upbm affinity estimate (log intensity, higher = more binding, comparable within an allelic series)	11.6 upbm affinity estimate (log intensity, higher = more binding, comparable within an allelic series)
GTACTCAA	12.6 upbm affinity estimate (log intensity, higher = more binding, comparable within an allelic series)	13 upbm affinity estimate (log intensity, higher = more binding, comparable within an allelic series)	12.5 upbm affinity estimate (log intensity, higher = more binding, comparable within an allelic series)	13.1 upbm affinity estimate (log intensity, higher = more binding, comparable within an allelic series)
CGCCCTGA	9.84 upbm affinity estimate (log intensity, higher = more binding, comparable within an allelic series)	9.84 upbm affinity estimate (log intensity, higher = more binding, comparable within an allelic series)	9.83 upbm affinity estimate (log intensity, higher = more binding, comparable within an allelic series)	9.87 upbm affinity estimate (log intensity, higher = more binding, comparable within an allelic series)
ACGGCGAC	9.81 upbm affinity estimate (log intensity, higher = more binding, comparable within an allelic series)	9.82 upbm affinity estimate (log intensity, higher = more binding, comparable within an allelic series)	9.78 upbm affinity estimate (log intensity, higher = more binding, comparable within an allelic series)	9.81 upbm affinity estimate (log intensity, higher = more binding, comparable within an allelic series)
CCGCTACC	9.71 upbm affinity estimate (log intensity, higher = more binding, comparable within an allelic series)	9.7 upbm affinity estimate (log intensity, higher = more binding, comparable within an allelic series)	9.66 upbm affinity estimate (log intensity, higher = more binding, comparable within an allelic series)	9.79 upbm affinity estimate (log intensity, higher = more binding, comparable within an allelic series)
ACGCCGCA	9.67 upbm affinity estimate (log intensity, higher = more binding, comparable within an allelic series)	9.65 upbm affinity estimate (log intensity, higher = more binding, comparable within an allelic series)	9.64 upbm affinity estimate (log intensity, higher = more binding, comparable within an allelic series)	9.74 upbm affinity estimate (log intensity, higher = more binding, comparable within an allelic series)
CGGGTACG	9.52 upbm affinity estimate (log intensity, higher = more binding, comparable within an allelic series)	9.68 upbm affinity estimate (log intensity, higher = more binding, comparable within an allelic series)	9.69 upbm affinity estimate (log intensity, higher = more binding, comparable within an allelic series)	9.6 upbm affinity estimate (log intensity, higher = more binding, comparable within an allelic series)
CGCGGCCC	9.94 upbm affinity estimate (log intensity, higher = more binding, comparable within an allelic series)	9.93 upbm affinity estimate (log intensity, higher = more binding, comparable within an allelic series)	10 upbm affinity estimate (log intensity, higher = more binding, comparable within an allelic series)	9.94 upbm affinity estimate (log intensity, higher = more binding, comparable within an allelic series)
GTACTCGA	12.4 upbm affinity estimate (log intensity, higher = more binding, comparable within an allelic series)	12.9 upbm affinity estimate (log intensity, higher = more binding, comparable within an allelic series)	12.3 upbm affinity estimate (log intensity, higher = more binding, comparable within an allelic series)	12.9 upbm affinity estimate (log intensity, higher = more binding, comparable within an allelic series)
ACCGTCTG	9.6 upbm affinity estimate (log intensity, higher = more binding, comparable within an allelic series)	9.59 upbm affinity estimate (log intensity, higher = more binding, comparable within an allelic series)	9.56 upbm affinity estimate (log intensity, higher = more binding, comparable within an allelic series)	9.61 upbm affinity estimate (log intensity, higher = more binding, comparable within an allelic series)
ATGTCCGG	9.39 upbm affinity estimate (log intensity, higher = more binding, comparable within an allelic series)	9.43 upbm affinity estimate (log intensity, higher = more binding, comparable within an allelic series)	9.4 upbm affinity estimate (log intensity, higher = more binding, comparable within an allelic series)	9.49 upbm affinity estimate (log intensity, higher = more binding, comparable within an allelic series)
ACTTAGCT	11.7 upbm affinity estimate (log intensity, higher = more binding, comparable within an allelic series)	11.8 upbm affinity estimate (log intensity, higher = more binding, comparable within an allelic series)	11.5 upbm affinity estimate (log intensity, higher = more binding, comparable within an allelic series)	11.9 upbm affinity estimate (log intensity, higher = more binding, comparable within an allelic series)
AGACTGAC	9.52 upbm affinity estimate (log intensity, higher = more binding, comparable within an allelic series)	9.58 upbm affinity estimate (log intensity, higher = more binding, comparable within an allelic series)	9.63 upbm affinity estimate (log intensity, higher = more binding, comparable within an allelic series)	9.64 upbm affinity estimate (log intensity, higher = more binding, comparable within an allelic series)
GAAGAGTA	11.9 upbm affinity estimate (log intensity, higher = more binding, comparable within an allelic series)	12.2 upbm affinity estimate (log intensity, higher = more binding, comparable within an allelic series)	11.7 upbm affinity estimate (log intensity, higher = more binding, comparable within an allelic series)	12.2 upbm affinity estimate (log intensity, higher = more binding, comparable within an allelic series)
ATCCGGCC	9.77 upbm affinity estimate (log intensity, higher = more binding, comparable within an allelic series)	9.8 upbm affinity estimate (log intensity, higher = more binding, comparable within an allelic series)	9.79 upbm affinity estimate (log intensity, higher = more binding, comparable within an allelic series)	9.9 upbm affinity estimate (log intensity, higher = more binding, comparable within an allelic series)
